Data published in the supplement of paper PMC6411743.
± gives the standard deviation of the averaged measurements. About 5,400 targets were measured; listed, in parts, are those with the largest changes and a random draw of the rest.

Compound: Nc1nc2c(ncn2[C@@H]2O[C@H](COP(=O)(O)OP(=O)(O)OP(=O)(O)O)[C@@H](O)[C@H]2O)c(=O)[nH]1 [guanosine triphosphate]
Assay: NP40-soluble protein abundance relative to vehicle (solubility fold change) (ratio); higher = more soluble protein in presence of GTP
Summary of the method: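 Across three independent experiments, values are fold changes against the detergent-processed vehicle for each replicate, based on vsn-normalised intensities. The samples were Jurkat crude lysate treated with eight concentrations (0.1 to 10 mM) for 10 min at room temperature and then 3 min at 37 °C. Lysate was solubilised with 0.8% NP40 and benzonase, ultracentrifuged, and the supernatant analysed by TMT-labelled LC-MS/MS.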

Sequence of UniProt Q96FJ2 (Q96FJ2 whole entry): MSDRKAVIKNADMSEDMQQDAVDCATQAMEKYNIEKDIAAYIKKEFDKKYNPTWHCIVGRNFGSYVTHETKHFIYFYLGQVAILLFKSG
Sequence of UniProt Q9P287 (Q9P287 whole entry): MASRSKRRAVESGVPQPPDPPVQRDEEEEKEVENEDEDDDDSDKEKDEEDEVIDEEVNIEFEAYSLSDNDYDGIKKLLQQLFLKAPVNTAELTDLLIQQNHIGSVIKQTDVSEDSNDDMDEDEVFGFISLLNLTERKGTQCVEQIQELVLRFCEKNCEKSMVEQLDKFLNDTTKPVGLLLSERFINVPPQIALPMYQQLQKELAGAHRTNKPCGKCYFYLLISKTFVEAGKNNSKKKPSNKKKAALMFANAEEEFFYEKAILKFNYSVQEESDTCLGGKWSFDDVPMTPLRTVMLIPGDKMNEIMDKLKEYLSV
Sequence of UniProt Q9Y696 (Q9Y696 whole entry): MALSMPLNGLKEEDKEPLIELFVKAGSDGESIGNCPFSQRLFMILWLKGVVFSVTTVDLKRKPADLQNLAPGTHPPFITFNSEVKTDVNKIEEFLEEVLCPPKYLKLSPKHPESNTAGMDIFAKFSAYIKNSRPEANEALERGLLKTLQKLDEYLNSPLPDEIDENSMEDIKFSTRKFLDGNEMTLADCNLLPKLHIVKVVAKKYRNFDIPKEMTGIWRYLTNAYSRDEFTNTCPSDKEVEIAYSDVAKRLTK
Sequence of UniProt Q9NVG8 (Q9NVG8 whole entry): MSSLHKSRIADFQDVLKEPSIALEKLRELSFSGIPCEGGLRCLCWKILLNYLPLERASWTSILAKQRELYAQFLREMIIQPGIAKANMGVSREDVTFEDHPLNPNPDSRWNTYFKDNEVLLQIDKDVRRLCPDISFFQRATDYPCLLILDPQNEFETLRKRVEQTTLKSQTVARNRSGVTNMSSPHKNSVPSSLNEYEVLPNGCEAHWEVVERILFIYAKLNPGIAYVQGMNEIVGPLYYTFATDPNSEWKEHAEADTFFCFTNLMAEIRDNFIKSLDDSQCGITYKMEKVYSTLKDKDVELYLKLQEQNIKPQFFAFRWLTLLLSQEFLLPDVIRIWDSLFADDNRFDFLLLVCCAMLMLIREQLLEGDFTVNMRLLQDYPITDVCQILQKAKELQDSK
Sequence of UniProt Q9Y333 (Q9Y333 whole entry): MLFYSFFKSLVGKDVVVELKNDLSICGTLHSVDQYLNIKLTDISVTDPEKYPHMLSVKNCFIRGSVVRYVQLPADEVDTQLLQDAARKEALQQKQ
Sequence of UniProt Q96BY9 (Q96BY9 whole entry, one chain of several): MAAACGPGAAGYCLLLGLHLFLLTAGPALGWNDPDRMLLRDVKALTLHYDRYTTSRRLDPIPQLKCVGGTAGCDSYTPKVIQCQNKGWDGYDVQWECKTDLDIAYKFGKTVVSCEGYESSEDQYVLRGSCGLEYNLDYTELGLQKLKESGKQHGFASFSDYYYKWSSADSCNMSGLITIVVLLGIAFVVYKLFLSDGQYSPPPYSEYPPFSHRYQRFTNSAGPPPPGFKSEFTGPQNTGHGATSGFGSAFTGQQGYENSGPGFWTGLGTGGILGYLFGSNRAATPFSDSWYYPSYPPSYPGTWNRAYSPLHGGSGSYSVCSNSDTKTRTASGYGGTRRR
Sequence of UniProt Q9NVX0 (Q9NVX0 whole entry): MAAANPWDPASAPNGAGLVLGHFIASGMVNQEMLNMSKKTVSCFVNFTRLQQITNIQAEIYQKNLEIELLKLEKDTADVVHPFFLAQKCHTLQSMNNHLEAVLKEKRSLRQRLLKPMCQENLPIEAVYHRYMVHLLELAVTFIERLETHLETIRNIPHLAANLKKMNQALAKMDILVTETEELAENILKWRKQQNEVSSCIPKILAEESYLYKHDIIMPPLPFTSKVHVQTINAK
Sequence of UniProt Q92900 (Q92900 whole entry): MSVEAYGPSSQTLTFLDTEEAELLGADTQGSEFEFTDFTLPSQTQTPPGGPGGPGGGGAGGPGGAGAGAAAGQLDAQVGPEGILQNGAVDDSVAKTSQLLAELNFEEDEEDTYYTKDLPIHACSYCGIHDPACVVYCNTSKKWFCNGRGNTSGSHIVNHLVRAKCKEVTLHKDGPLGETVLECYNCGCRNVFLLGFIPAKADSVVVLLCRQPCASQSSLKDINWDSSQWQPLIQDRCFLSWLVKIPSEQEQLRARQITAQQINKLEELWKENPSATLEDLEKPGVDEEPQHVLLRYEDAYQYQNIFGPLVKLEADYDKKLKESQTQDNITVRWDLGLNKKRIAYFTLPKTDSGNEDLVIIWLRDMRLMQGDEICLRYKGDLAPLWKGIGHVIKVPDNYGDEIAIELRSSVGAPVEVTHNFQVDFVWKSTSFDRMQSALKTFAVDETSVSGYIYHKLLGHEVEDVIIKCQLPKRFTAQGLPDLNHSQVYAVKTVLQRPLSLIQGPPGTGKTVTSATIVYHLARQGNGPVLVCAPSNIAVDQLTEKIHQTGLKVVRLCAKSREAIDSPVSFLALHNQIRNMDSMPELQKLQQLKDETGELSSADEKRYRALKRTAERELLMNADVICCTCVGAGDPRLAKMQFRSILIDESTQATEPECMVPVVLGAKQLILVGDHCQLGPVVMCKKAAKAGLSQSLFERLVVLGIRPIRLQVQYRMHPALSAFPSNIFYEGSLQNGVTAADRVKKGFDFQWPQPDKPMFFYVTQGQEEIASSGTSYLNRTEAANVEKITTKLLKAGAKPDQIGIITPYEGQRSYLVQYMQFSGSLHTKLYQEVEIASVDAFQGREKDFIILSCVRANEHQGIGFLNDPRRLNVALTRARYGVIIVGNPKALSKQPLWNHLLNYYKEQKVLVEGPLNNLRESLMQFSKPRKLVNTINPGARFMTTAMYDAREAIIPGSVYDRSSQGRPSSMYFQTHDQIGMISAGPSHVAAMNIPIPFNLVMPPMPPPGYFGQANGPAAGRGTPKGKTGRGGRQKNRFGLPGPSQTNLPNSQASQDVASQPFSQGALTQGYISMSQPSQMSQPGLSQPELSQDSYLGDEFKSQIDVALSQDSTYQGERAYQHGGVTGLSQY
Sequence of UniProt Q9Y6A4 (Q9Y6A4 whole entry): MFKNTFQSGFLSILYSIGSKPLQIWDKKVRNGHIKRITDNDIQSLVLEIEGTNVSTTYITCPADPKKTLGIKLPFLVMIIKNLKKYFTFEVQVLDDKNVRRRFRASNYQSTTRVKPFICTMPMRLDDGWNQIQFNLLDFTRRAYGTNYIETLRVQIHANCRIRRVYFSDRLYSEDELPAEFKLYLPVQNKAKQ
Sequence of UniProt Q9UNX4 (Q9UNX4 whole entry): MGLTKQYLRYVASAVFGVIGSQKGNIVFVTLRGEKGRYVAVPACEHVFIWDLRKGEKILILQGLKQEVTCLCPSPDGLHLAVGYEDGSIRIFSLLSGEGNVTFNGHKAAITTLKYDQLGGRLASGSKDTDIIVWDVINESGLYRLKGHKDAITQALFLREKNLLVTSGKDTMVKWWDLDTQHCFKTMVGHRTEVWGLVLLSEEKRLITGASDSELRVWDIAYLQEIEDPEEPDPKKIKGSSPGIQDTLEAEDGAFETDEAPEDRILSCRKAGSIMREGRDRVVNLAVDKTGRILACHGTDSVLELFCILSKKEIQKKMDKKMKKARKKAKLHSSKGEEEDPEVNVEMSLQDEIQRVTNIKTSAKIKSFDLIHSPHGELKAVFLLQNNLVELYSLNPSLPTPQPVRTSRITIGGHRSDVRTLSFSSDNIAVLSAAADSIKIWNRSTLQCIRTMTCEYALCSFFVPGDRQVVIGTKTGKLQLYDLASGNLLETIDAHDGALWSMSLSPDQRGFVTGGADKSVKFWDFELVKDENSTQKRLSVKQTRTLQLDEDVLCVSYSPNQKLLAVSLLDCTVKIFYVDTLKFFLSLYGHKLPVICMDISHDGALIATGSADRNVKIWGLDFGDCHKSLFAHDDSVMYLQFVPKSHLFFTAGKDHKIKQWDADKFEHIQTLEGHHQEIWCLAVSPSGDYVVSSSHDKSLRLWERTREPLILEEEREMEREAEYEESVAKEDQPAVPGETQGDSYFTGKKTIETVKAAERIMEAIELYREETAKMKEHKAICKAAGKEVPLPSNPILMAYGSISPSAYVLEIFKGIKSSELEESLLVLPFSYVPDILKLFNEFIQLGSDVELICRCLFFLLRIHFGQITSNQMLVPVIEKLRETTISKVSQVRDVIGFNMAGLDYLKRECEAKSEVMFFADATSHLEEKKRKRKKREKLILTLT
Sequence of UniProt Q9C0B5 (Q9C0B5 whole entry): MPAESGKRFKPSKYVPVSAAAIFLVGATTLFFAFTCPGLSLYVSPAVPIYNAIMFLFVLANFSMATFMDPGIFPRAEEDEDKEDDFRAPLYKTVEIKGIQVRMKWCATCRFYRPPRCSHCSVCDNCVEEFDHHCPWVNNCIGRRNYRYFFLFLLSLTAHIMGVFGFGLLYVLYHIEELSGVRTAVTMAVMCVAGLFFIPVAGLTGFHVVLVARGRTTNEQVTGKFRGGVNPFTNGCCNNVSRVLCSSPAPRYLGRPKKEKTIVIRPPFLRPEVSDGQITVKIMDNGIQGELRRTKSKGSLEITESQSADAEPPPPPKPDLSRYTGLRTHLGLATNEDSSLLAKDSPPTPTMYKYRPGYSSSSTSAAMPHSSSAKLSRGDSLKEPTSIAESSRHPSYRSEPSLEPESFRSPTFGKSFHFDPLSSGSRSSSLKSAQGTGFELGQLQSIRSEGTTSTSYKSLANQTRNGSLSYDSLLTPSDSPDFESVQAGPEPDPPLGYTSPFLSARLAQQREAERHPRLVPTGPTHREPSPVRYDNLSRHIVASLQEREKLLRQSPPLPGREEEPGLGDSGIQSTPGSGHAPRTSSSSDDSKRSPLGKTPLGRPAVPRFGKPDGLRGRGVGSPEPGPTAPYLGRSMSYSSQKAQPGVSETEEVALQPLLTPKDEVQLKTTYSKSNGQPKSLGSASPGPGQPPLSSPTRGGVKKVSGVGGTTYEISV
Sequence of UniProt Q9NY12 (Q9NY12 whole entry): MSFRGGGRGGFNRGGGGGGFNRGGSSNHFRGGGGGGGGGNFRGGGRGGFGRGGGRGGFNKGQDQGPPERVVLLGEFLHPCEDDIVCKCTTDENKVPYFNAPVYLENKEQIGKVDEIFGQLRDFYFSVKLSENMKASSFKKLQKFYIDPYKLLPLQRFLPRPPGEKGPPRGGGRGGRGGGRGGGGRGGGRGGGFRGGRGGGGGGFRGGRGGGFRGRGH

Target	NP40-soluble protein abundance (concentration: 0.1mM)	NP40-soluble protein abundance (concentration: 0.5mM)	NP40-soluble protein abundance (concentration: 1mM)	NP40-soluble protein abundance (concentration: 2mM)	NP40-soluble protein abundance (concentration: 4mM)	NP40-soluble protein abundance (concentration: 6mM)	NP40-soluble protein abundance (concentration: 8mM)	NP40-soluble protein abundance (concentration: 10mM)
UniProt Q9NW08|Q9NW08-2	1.08 ± 0.03	1.13 ± 0.075	1.09 ± 0.12	1.15 ± 0.18	1.19 ± 0.16	1.16 ± 0.19	1.13 ± 0.18	1.09 ± 0.17
UniProt Q9NY12|Q9NY12-2	1.04 ± 0.097	1.06 ± 0.12	1.17 ± 0.2	1.34 ± 0.15	1.51 ± 0.24	1.72 ± 0.19	1.9 ± 0.27	2.35 ± 0.49
UniProt Q92804|Q92804-2	0.976 ± 0.03	1.048 ± 0.0095	1.18 ± 0.09	1.35 ± 0.14	1.56 ± 0.22	1.73 ± 0.28	2.08 ± 0.35	2.59 ± 0.54
UniProt Q9NVX0|Q9NVX0-2|Q9NVX0-3	0.873 ± 0.21	0.823 ± 0.036	1.02 ± 0.079	1.05 ± 0.083	1.01 ± 0.12	0.996 ± 0.14	0.963 ± 0.022	1.02 ± 0.17
NAT10 (UniProt Q9H0A0)	1.07 ± 0.065	1.04 ± 0.061	1.02 ± 0.063	1.07 ± 0.065	1.2 ± 0.079	1.31 ± 0.085	1.37 ± 0.077	1.59 ± 0.11
UniProt Q9Y3U8|J3QSB5	0.976 ± 0.084	0.987 ± 0.01	1.04 ± 0.075	0.994 ± 0.14	0.921 ± 0.12	0.855 ± 0.09	0.514 ± 0.13	0.919 ± 0.16
UniProt Q99707|Q99707-2	0.997 ± 0.019	1.01 ± 0.062	0.987 ± 0.015	1.01 ± 0.033	0.973 ± 0.022	0.965 ± 0.0072	0.928 ± 0.023	0.927 ± 0.029
UTP18 (UniProt Q9Y5J1)	1.06 ± 0.091	1.16 ± 0.12	1.13 ± 0.091	1.24 ± 0.091	1.37 ± 0.11	1.3 ± 0.044	1.37 ± 0.17	1.57 ± 0.17
UniProt Q9Y333	0.946 ± 0.08	0.98 ± 0.11	0.973 ± 0.091	0.939 ± 0.1	0.887 ± 0.12	0.989 ± 0.13	0.962 ± 0.089	0.963 ± 0.059
UniProt Q9C0B5|Q9C0B5-2	1.02 ± 0.049	0.949 ± 0.024	0.96 ± 0.018	0.938 ± 0.012	0.903 ± 0.018	0.909 ± 0.019	1.02 ± 0.03	0.997 ± 0.029
ILKAP (UniProt Q9H0C8)	0.959 ± 0.034	0.95 ± 0.023	0.905 ± 0.049	0.904 ± 0.058	0.88 ± 0.058	0.897 ± 0.048	0.87 ± 0.049	0.869 ± 0.065
XRN2 (UniProt Q9H0D6)	0.993 ± 0.025	0.995 ± 0.027	0.974 ± 0.017	0.977 ± 0.027	0.985 ± 0.018	0.986 ± 0.027	1 ± 0.039	0.982 ± 0.028
WDR3 (UniProt Q9UNX4)	1.12 ± 0.08	1.15 ± 0.098	1.13 ± 0.061	1.42 ± 0.13	1.81 ± 0.16	1.98 ± 0.2	2.04 ± 0.12	1.974 ± 0.012
UniProt Q9H0F7|Q9H0F7-2|A0A0J9YXT0	1.02 ± 0.063	1.03 ± 0.1	0.914 ± 0.011	0.986 ± 0.12	0.932 ± 0.065	0.904 ± 0.032	0.864 ± 0.061	0.882 ± 0.065
UniProt Q9Y6A4	1.09 ± 0.027	1.04 ± 0.076	0.962 ± 0.024	0.968 ± 0.1	1.01 ± 0.05	0.964 ± 0.087	1.01 ± 0.05	0.957 ± 0.11
CLIC4 (UniProt Q9Y696)	1 ± 0.088	0.929 ± 0.063	0.966 ± 0.1	0.88 ± 0.1	0.976 ± 0.13	0.909 ± 0.1	0.973 ± 0.12	0.866 ± 0.08
UniProt Q9P287|Q9P287-2	1.03 ± 0.026	0.973 ± 0.032	0.971 ± 0.066	0.953 ± 0.059	0.99 ± 0.083	0.913 ± 0.069	0.943 ± 0.058	0.946 ± 0.075
UniProt Q96FJ2	0.875 ± 0.063	0.83 ± 0.033	1.07 ± 0.12	1.06 ± 0.081	1.18 ± 0.1	1.03 ± 0.11	1.05 ± 0.087	1.18 ± 0.17
SAMM50 (UniProt Q9Y512)	1.13 ± 0.15	1.18 ± 0.19	0.999 ± 0.1	1.13 ± 0.29	1.11 ± 0.19	1.1 ± 0.22	0.985 ± 0.098	0.949 ± 0.17
UniProt Q96BY9|H0YAZ1	1.08 ± 0.15	1.08 ± 0.064	1.09 ± 0.15	1.1 ± 0.094	1.03 ± 0.11	1.01 ± 0.1	1.05 ± 0.19	1.07 ± 0.22
X5CMH5 (UniProt Q03519)	1.09 ± 0.036	1.08 ± 0.054	0.978 ± 0.028	1.01 ± 0.085	0.976 ± 0.063	0.951 ± 0.051	0.934 ± 0.015	0.918 ± 0.065
UniProt Q92900|Q92900-2	1.01 ± 0.025	1.01 ± 0.04	0.936 ± 0.034	0.971 ± 0.065	0.957 ± 0.049	0.937 ± 0.057	0.898 ± 0.035	0.884 ± 0.011
UniProt Q9H330|Q9H330-2	0.908 ± 0.04	0.876 ± 0.06	0.796 ± 0.083	0.809 ± 0.017	0.799 ± 0.035	0.834 ± 0.028	0.81 ± 0.074	0.833 ± 0.037
UniProt Q9NVK5|Q9NVK5-2	0.987 ± 0.072	0.945 ± 0.1	1.16 ± 0.17	1.11 ± 0.086	1.13 ± 0.1	1.19 ± 0.092	1.28 ± 0.17	1.27 ± 0.2
TBC1D13 (UniProt Q9NVG8)	0.962 ± 0.036	0.985 ± 0.048	0.927 ± 0.046	0.896 ± 0.047	0.857 ± 0.071	0.866 ± 0.066	0.847 ± 0.1	0.822 ± 0.089
ZHX3 (UniProt Q9H4I2)	0.975 ± 0.062	0.94 ± 0.043	0.994 ± 0.1	1.01 ± 0.099	0.967 ± 0.039	1.01 ± 0.079	1.05 ± 0.07	1.05 ± 0.11
UniProt Q9HA47|Q9HA47-3|Q9HA47-4	1.01 ± 0.02	0.946 ± 0.037	1.05 ± 0.1	0.966 ± 0.056	0.98 ± 0.1	0.987 ± 0.034	0.983 ± 0.12	0.958 ± 0.024
VPS35 (UniProt Q96QK1)	1.03 ± 0.082	1.04 ± 0.093	0.913 ± 0.048	0.958 ± 0.13	0.929 ± 0.11	0.912 ± 0.086	0.833 ± 0.048	0.868 ± 0.093
